Common to all, as to assay: DAPPL (digital affinity profiling via proximity ligation, sequencing); 10 mM Tris-HCl pH 7.5, 50 mM NaCl, 1 mM DTT, 4% glycerol, room temperature, 30 min; GST-TFs on glutathione beads, 16-mer random dsDNA library, 0.1% formaldehyde crosslink after washing; high values mean tight binding
One assay has as its target T1, FLI1 (Homo sapiens, UniProt Q01543 1-452).
T1 sequence: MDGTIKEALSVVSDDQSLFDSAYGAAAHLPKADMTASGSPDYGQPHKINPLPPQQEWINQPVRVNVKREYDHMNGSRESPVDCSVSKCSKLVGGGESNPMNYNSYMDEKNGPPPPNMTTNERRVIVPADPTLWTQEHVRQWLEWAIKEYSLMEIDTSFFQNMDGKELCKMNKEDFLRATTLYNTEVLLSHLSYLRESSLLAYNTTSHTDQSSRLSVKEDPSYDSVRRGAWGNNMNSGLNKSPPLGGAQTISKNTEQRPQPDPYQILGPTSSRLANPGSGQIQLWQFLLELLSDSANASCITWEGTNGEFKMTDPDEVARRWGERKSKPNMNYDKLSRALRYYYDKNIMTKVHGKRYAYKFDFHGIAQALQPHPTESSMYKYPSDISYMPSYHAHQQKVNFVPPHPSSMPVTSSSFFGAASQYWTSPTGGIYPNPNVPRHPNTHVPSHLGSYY
As to conditions: protein: recombinant; tags: N-terminal GST; dsDNA, one strand shown. The method in brief: (§1)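 Each value of binding signal is a hexamer's read frequency for a factor divided by the same hexamer's frequency in the tag-only sample. Barcoded, bead-captured GST fusions of human transcription factors made in yeast were pooled with that sample and incubated with 200 nmole of a random double-stranded 16-mer DNA library in Tris/NaCl/DTT/glycerol buffer at room temperature for 30 min. Washing, 0.1% formaldehyde crosslinking, proximity ligation, PCR and Illumina NextSeq500 sequencing followed.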

For a further assay, the target named is T2, ELK1 (Homo sapiens, UniProt P19419 1-428).
T2 sequence: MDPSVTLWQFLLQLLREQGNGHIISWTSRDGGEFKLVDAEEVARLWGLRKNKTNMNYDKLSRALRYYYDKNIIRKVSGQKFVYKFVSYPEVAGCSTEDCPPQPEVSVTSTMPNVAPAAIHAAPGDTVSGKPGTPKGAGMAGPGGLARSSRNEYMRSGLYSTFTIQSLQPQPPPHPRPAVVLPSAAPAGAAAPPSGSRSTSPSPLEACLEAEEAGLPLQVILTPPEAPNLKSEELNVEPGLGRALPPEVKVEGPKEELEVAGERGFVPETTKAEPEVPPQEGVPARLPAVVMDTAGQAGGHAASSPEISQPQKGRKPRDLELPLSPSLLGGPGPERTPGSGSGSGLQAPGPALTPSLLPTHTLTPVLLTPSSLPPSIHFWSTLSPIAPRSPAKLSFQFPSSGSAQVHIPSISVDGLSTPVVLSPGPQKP
As to conditions: protein: recombinant; tags: N-terminal GST; dsDNA, one strand shown. The essentials: as §1

The target in another assay is T3, GABPA (Homo sapiens, UniProt Q06546 1-454).
T3 sequence: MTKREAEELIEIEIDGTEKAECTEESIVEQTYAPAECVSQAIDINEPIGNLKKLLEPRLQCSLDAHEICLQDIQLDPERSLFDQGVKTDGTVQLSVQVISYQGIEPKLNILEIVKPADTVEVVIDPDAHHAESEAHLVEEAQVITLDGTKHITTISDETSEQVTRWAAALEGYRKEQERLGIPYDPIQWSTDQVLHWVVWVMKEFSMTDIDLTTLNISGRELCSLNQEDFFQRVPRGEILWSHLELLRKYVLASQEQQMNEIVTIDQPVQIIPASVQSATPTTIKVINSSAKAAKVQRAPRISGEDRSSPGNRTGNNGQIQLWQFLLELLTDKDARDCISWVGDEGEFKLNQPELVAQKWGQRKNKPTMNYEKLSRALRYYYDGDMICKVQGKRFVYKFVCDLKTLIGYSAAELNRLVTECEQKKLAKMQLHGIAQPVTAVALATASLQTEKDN
As to conditions: protein: recombinant; tags: N-terminal GST; dsDNA, one strand shown. The method in brief:
as §1

The next assay deals with T4, ERG (Homo sapiens, UniProt P11308 1-479).
T4 sequence: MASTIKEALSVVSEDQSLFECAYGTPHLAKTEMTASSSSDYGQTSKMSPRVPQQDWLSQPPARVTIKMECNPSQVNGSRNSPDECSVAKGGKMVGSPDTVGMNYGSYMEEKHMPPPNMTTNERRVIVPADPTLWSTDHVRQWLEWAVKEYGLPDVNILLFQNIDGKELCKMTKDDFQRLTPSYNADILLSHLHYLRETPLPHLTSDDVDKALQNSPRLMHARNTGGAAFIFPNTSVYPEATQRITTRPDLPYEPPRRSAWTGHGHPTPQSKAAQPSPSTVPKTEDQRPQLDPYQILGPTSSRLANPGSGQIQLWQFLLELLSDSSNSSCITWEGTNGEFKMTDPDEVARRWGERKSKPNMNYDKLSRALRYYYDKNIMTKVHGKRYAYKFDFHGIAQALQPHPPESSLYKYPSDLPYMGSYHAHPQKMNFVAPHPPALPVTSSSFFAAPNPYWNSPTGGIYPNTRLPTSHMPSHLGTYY
As to conditions: protein: recombinant; tags: N-terminal GST; dsDNA, one strand shown. The essentials:
as §1

For the next assay, the target named is ELF1 (Homo sapiens, UniProt P32519 1-619). As to conditions: protein: recombinant; tags: N-terminal GST; dsDNA, one strand shown. The essentials: as §1
ELF1, sequence (P32519 whole entry): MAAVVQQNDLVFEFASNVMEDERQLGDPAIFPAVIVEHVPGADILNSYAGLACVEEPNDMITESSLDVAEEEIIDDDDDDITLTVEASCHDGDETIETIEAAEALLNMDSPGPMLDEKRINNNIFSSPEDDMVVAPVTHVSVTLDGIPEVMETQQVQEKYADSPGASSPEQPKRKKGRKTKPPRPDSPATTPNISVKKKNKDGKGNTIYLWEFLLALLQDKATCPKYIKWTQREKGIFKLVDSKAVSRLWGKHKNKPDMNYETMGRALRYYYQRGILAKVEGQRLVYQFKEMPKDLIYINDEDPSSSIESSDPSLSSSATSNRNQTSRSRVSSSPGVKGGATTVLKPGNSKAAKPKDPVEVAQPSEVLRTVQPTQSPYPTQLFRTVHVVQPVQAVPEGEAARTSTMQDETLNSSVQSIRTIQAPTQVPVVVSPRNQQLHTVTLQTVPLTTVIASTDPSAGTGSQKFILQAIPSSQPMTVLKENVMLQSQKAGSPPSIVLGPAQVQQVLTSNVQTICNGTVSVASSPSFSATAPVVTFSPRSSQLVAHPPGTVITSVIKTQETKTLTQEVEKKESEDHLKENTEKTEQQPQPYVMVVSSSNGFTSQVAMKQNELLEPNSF
The next assay addresses T5, EHF (Homo sapiens, UniProt Q9NZC4 1-300).
T5 sequence: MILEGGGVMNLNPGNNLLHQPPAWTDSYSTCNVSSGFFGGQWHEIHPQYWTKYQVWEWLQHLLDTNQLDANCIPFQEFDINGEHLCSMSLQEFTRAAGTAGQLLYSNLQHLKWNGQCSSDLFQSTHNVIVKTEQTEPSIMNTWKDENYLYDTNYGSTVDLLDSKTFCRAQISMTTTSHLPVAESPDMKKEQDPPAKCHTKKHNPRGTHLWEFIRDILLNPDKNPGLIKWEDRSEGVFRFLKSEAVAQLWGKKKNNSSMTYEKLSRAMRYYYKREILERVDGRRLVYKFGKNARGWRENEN
As to conditions: protein: recombinant; tags: N-terminal GST; dsDNA, one strand shown. The essentials: as §1

The target of a further assay is SPI1 (Homo sapiens, UniProt P17947 1-270). As to conditions: protein: recombinant; tags: N-terminal GST; dsDNA, one strand shown. The method in brief:
as §1

The next assay concerns the target SPIB (Homo sapiens, UniProt Q01892 1-262). As to conditions: protein: recombinant; tags: N-terminal GST; dsDNA, one strand shown. The method in brief: as §1
A further assay addresses T6, ELK3 (Homo sapiens, UniProt P41970 1-407).
T6 sequence: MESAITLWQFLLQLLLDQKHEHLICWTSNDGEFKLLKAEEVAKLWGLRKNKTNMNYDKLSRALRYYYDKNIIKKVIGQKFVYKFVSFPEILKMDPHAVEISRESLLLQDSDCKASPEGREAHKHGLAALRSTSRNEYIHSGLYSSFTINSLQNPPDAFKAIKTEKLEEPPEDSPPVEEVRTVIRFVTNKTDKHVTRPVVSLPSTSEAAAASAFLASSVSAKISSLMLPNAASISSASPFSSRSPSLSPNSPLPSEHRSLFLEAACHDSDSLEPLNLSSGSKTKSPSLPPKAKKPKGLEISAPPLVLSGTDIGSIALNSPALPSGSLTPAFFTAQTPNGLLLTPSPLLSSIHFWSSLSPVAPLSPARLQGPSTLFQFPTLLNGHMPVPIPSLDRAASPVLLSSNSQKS
As to conditions: protein: recombinant; tags: N-terminal GST; dsDNA, one strand shown. The essentials: as §1

The target of a further assay is T7, FEV (Homo sapiens, UniProt Q99581 1-238).
T7 sequence: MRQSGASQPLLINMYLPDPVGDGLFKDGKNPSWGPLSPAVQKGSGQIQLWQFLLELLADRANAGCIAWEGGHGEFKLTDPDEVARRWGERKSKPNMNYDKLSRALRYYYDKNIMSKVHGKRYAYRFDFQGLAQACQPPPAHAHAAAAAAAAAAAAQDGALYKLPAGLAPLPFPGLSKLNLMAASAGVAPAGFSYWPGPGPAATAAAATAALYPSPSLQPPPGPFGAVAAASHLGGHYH
As to conditions: protein: recombinant; tags: N-terminal GST; dsDNA, one strand shown. The essentials:
as §1

A further assay addresses ETV5 (Homo sapiens, UniProt P41161 1-510). As to conditions: protein: recombinant; tags: N-terminal GST; dsDNA, one strand shown. The method in brief:
as §1

The target in the next assay is HSF1 (Homo sapiens, UniProt Q00613 1-529). As to conditions: protein: recombinant; tags: N-terminal GST; chain copies: 3; dsDNA, one strand shown. The method in brief:
as §1

In another assay the target is T8, SPIC (Homo sapiens, UniProt Q8N5J4 1-248).
T8 sequence: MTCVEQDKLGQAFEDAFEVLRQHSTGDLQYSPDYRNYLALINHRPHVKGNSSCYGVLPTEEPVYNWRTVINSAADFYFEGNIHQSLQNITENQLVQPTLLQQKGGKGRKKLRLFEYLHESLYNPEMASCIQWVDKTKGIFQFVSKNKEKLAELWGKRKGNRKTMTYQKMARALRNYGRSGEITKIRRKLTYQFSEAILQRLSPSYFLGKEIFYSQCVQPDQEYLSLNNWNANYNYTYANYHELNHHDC
As to conditions: protein: recombinant; tags: N-terminal GST; dsDNA, one strand shown. The method in brief: as §1

A further assay has as its target ELF4 (Homo sapiens, UniProt Q99607 1-663). As to conditions: protein: recombinant; tags: N-terminal GST; dsDNA, one strand shown. The essentials: as §1
The target in the next assay is T9, ELK4 (Homo sapiens, UniProt P28324-2 1-405).
T9 sequence: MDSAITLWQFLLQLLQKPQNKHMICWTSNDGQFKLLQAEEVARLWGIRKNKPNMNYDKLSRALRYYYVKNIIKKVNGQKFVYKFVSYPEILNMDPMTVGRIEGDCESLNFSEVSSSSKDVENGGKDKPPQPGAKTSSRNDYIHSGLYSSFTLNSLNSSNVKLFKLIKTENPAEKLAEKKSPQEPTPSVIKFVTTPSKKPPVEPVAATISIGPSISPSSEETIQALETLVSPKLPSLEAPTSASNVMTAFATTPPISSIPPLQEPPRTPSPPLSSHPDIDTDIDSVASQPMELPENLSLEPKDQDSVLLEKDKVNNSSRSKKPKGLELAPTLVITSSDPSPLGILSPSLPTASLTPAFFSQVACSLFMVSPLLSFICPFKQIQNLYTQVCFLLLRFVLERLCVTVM
As to conditions: protein: recombinant; tags: N-terminal GST; dsDNA, one strand shown. The essentials:
as §1

The target in a further assay is T10, ETV2 (Homo sapiens, UniProt O00321 1-342).
T10 sequence: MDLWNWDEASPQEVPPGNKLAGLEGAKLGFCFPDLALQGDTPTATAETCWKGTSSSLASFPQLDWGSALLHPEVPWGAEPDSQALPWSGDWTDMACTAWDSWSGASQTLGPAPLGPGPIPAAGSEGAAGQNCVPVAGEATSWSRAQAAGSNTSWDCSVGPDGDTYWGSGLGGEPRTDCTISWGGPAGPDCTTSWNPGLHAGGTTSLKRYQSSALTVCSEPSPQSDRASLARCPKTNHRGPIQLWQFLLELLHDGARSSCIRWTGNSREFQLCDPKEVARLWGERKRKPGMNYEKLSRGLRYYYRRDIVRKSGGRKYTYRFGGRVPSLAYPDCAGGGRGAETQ
As to conditions: protein: recombinant; tags: N-terminal GST; dsDNA, one strand shown. The essentials:
as §1

Another assay deals with T11, ELF3 (Homo sapiens, UniProt P78545 1-371).
T11 sequence: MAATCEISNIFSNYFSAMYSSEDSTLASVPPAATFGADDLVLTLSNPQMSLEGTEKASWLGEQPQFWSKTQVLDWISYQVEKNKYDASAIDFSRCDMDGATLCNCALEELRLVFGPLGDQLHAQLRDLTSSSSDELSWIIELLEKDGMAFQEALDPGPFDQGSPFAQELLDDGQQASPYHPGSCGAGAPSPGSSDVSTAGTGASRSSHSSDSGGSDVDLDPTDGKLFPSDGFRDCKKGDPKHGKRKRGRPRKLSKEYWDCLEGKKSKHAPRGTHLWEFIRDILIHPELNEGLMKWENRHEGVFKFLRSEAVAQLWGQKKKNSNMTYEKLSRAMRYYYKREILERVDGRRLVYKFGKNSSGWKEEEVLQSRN
As to conditions: protein: recombinant; tags: N-terminal GST; dsDNA, one strand shown. The method in brief: as §1

Another assay concerns the target CRX (Homo sapiens, UniProt O43186 1-299). As to conditions: protein: recombinant; tags: N-terminal GST; dsDNA, one strand shown. The method in brief:
as §1

In another assay the target is ETV1 (Homo sapiens, UniProt P50549 1-477). As to conditions: protein: recombinant; tags: N-terminal GST; dsDNA, one strand shown. The method in brief:
as §1

ETV1, sequence (P50549 whole entry): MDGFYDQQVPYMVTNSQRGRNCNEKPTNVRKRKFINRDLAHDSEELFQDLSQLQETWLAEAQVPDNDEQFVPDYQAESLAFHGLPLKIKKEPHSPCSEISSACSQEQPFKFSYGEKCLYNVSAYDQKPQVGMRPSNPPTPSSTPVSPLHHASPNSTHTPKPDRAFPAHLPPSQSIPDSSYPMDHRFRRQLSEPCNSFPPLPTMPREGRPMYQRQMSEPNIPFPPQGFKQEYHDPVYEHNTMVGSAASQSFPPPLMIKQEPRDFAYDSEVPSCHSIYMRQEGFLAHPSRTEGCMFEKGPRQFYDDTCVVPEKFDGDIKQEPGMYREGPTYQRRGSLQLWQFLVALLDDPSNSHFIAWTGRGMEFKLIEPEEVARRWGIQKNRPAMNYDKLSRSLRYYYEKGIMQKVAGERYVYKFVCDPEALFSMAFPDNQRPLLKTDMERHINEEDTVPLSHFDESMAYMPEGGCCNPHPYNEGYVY
ELF4, sequence (Q99607 whole entry): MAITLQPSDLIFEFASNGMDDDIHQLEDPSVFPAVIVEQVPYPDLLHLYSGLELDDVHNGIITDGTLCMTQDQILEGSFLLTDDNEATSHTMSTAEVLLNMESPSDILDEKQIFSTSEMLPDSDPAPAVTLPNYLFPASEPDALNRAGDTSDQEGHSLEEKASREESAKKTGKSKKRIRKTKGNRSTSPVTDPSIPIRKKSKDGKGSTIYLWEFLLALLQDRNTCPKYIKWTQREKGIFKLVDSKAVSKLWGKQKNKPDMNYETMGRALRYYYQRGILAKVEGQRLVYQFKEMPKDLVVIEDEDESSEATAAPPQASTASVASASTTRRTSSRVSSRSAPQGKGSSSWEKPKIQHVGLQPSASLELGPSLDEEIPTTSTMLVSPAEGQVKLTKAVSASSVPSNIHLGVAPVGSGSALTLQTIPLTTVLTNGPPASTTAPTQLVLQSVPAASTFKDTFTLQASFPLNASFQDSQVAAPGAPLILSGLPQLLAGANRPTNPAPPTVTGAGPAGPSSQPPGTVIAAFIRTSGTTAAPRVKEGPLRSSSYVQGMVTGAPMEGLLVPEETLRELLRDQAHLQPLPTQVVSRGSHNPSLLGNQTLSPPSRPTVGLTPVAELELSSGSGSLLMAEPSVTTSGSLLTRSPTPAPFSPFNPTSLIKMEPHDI
HSF1, sequence (Q00613 whole entry): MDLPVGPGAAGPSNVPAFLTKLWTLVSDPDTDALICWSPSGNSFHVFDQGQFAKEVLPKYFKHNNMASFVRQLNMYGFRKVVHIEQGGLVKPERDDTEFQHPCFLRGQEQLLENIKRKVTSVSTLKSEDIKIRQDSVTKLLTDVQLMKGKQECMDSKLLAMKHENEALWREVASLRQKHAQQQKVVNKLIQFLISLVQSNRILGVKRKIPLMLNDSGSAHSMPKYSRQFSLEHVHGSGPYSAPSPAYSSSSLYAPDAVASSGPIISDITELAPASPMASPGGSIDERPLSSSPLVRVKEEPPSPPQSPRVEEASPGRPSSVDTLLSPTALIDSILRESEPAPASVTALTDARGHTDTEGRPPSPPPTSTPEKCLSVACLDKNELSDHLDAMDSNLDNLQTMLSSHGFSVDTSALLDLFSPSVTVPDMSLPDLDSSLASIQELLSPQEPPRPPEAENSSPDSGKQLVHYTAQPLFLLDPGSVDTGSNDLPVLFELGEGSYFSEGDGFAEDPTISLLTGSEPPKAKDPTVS
SPIB, sequence (Q01892 whole entry): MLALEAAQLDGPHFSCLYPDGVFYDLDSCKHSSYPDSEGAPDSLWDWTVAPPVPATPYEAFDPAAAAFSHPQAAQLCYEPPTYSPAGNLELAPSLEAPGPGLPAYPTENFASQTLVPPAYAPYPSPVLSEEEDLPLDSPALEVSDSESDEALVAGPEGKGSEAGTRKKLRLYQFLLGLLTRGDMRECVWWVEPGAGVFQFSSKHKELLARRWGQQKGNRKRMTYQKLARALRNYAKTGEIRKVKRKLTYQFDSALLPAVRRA
ETV5, sequence (P41161 whole entry): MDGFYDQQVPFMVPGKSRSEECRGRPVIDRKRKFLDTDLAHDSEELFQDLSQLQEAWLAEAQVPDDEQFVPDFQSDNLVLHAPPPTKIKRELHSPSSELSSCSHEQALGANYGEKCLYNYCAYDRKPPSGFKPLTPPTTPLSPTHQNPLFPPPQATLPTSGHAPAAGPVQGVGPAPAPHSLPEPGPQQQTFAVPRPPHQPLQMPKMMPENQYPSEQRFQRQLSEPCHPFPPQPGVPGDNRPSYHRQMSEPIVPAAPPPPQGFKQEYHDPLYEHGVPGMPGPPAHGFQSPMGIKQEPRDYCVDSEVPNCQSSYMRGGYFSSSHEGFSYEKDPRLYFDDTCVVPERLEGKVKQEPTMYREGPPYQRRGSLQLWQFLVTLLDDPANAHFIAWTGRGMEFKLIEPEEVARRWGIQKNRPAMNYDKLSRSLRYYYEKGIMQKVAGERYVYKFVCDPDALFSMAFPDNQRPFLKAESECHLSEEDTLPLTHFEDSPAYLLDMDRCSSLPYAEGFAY
CRX, sequence (O43186 whole entry): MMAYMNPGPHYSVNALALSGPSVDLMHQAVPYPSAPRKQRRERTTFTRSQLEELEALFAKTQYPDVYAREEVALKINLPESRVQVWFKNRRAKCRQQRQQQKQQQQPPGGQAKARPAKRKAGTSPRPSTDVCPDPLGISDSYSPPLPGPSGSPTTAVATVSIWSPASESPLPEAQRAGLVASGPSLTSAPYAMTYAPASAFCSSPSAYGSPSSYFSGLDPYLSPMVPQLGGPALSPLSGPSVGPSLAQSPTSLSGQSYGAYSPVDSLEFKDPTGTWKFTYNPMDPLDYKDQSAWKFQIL

TAATGG: the binding signal in the assay with FLI1 is 1.26 fold enrichment (6-mer frequency, TF over GST control); in the assay with ELK1 it was 1.35 fold enrichment (6-mer frequency, TF over GST control); with GABPA, 1.24 fold enrichment (6-mer frequency, TF over GST control); with ERG, 1.22 fold enrichment (6-mer frequency, TF over GST control); with ELF1 it was 1.32 fold enrichment (6-mer frequency, TF over GST control); in the assay with EHF it was 1.25 fold enrichment (6-mer frequency, TF over GST control). The binding signal is 1.28 fold enrichment (6-mer frequency, TF over GST control) with SPI1; 1.37 fold enrichment (6-mer frequency, TF over GST control) with SPIB; 1.31 fold enrichment (6-mer frequency, TF over GST control) in the assay with ELK3; 1.25 fold enrichment (6-mer frequency, TF over GST control) with FEV; 1.35 fold enrichment (6-mer frequency, TF over GST control) in the assay with ETV5; 1.46 fold enrichment (6-mer frequency, TF over GST control) with HSF1. The binding signal in the assay with SPIC is 1.34 fold enrichment (6-mer frequency, TF over GST control); in the assay with ELF4, 1.3 fold enrichment (6-mer frequency, TF over GST control); with ELK4, 1.3 fold enrichment (6-mer frequency, TF over GST control); in the assay with ETV2 it was 1.09 fold enrichment (6-mer frequency, TF over GST control); in the assay with ELF3, 1.31 fold enrichment (6-mer frequency, TF over GST control); with CRX it was 1.64 fold enrichment (6-mer frequency, TF over GST control). In addition, the binding signal in the assay with ETV1 was 1.45 fold enrichment (6-mer frequency, TF over GST control).

These data come from paper PMC7862700, “An all-to-all approach to the identification of sequence-specific readers for epigenetic DNA modifications on cytosine”.
